Test [1] is described as follows: inhibitors of TNFa-induced NFkB p65 translocation, primary screen, imaging, HUVEC, MLSMR starter and 10KST1 sets (AID 438;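 active = inhibition above 20% together with a positive visual image hit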;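 note: compound added about 3h40 before a 20 min TNFalpha stimulation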;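 for inhibition: signal is the nuclear over cytoplasmic p65 intensity ratio per well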). The following applies: HUVEC TNFa-induced p65 nuclear translocation; cell count: measured here: nuclei count (cytotoxicity indicator), at 2.08 µM; inhibition: at 2 µM, stronger effect = higher value, 0% TNFa-plus-vehicle, 100% no-TNFa wells.
Test [2] in a line: reduction of polyQ htt aggregates in cells – imaging, exon1htt(103Q)mCFP cells, high-content imaging, primary screen (AID 483;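 active = visual image review flags a hit and inhibition of aggregation exceeds 20%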;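 note: compound exposure lasted 3 days before fixation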;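 for nuclei count: percent of the per-plate median nuclei count of sample wells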). As to conditions: exon1htt(103Q)mCFP cell line, aggregate imaging, at 2 µM; inhibition of aggregation: stronger effect = higher value; nuclei count: measured here: cell count, toxicity.
Test [3] in a line: endothelial E-selectin expression blockers – imaging, HUVEC, immunofluorescence, MLSMR starter and 10KST1 sets, primary screen (AID 487;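 active = visually confirmed hit in the image check and inhibition above 20%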;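 for inhibition: signal is fraction of cell area covered by stained E-selectin grains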;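 for nuclei count: 100% = median nuclei count of all wells on the same plate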). As to conditions: HUVEC TNFalpha-induced E-selectin immunofluorescence imaging, at 2 µM; inhibition: stronger effect = higher value; nuclei count: measured here: cell number, toxicity.
In test [4] the target is Voltage-gated potassium channel subunit beta-2 (Rattus norvegicus) (UniProt P62483). As to the kind of experiment: inhibitors of rat Kvbeta2 reductase activity – biochemical, NADPH fluorescence, primary screen (AID 622).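 Note: slope of raw intensity against log time taken from 70 to 1610 s.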 The following applies: recombinant KvBeta, 4-cyanobenzaldehyde reduction, at 10 µM, stronger effect = higher value.
The target is the same in test [5]. The test can be described thus: enhancers of rat Kvbeta2 NADPH turnover – biochemical, NADPH fluorescence, primary screen (AID 623;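 active = NADPH fluorescence slope more negative than the mean of all samples by about 3 SD, 99.7% confidence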;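 note: fluorescence intensity change per second fitted from 20 to 320 s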). The following applies: Recombinant KvBeta, NADPH fluorescence decrease slope, 10 min; at 10 µM; stronger effect = lower value.
Test [6] concerns the target Alpha-2C adrenergic receptor (Homo sapiens) (UniProt P18825). As to the kind of experiment: compounds altering alpha2C-coupled GIRK flux – cell-based, HEK293 alpha2C/GIRK1/2, thallium flux, primary screen (AID 624;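 active = fluorescence slope after compound addition differing from the mean of all screened samples at 99.7% confidence, in either direction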;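 note: slope of fluorescence ratio to pre-addition baseline per second over 15 to 24 s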). The following applies: thallium flux BTC fluorescence, at 10 µM, actives lie on both sides.
A short description of test [7]: blockers of RIG-like receptor reporter activation – cell-based, Sendai virus stimulus, luciferase, 10K MLSCN set, TLR/RLR signaling modifier project, primary screen (AID 602276;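 active = inhibition at or above 50% at 10 µM; inactive = inhibition below 50%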;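 note: firefly luciferase from ISG56 promoter only with Renilla not read in this screen; 0% = Sendai virus plus DMSO and 100% = medium plus DMSO without virus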). As to conditions: HEK293 RL24 IRF3 luciferase reporter, at 10 µM, stronger effect = higher value. A general note: Reporter assays use an easily measured gene product as a stand-in for the process of interest.

Test [8] in a line: TLR3 IRF3 reporter activation blockers – cell-based, poly I:C stimulus, luciferase, 10K MLSCN set, primary screen (AID 602277;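 active = inhibition of the reporter signal at or above 50%; inactive = inhibition below 50%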). The following applies: HEK293-TLR3 RL24 IRF3 luciferase reporter, at 10 µM, stronger effect = higher value.

Active and inactive are the calls of the source.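 Rule for the calls, unless noted: active = fluorescence slope higher than the sample average by over 3 SD (cut at about -0.22 in these data, passing the limit was not always enough); inactive = the rest.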

Data on 14 molecules can be found in PubChem BioAssay.

As usually defined, the inhibition is the relative decrease from the control value, in per cent.

Sequence of Voltage-gated potassium channel subunit beta-2 (Rattus norvegicus) (P62483 whole entry, looked up): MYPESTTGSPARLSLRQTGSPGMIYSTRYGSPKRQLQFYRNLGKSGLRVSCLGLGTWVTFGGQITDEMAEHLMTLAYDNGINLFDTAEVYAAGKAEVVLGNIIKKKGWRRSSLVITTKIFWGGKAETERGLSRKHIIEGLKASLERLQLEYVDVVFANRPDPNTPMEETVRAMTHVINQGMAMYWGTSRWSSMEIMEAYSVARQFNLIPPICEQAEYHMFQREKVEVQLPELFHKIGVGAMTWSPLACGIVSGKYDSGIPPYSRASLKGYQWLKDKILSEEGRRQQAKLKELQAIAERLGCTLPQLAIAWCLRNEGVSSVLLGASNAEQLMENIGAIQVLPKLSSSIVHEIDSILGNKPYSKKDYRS
Sequence of Alpha-2C adrenergic receptor (Homo sapiens) (P18825 whole entry, looked up): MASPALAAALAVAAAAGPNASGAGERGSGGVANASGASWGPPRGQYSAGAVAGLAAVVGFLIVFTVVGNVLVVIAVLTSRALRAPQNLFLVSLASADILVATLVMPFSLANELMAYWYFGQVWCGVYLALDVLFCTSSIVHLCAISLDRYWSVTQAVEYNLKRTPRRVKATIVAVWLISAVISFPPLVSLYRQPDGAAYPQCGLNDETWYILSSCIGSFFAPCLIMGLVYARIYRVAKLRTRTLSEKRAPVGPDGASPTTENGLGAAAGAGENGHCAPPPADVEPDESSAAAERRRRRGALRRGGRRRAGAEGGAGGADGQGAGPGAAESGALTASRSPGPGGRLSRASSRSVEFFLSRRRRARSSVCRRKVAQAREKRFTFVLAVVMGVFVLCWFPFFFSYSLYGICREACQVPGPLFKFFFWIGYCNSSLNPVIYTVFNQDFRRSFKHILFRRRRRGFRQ

Regarding `CCOC(=O)C1=C(C)Nc2nnnn2C1c1c[nH]c2ccccc12` (centres undefined), in test [1], the cell count is 498. Besides, the inhibition in test [1] is 0.6% (inactive); in test [3] it was -59.7% (inactive); in test [7], 7.12% (inactive); in test [8], 8.76% (inactive). Moreover, in test [2], the inhibition of aggregation was 1.4% (inactive). The nuclei count in test [2] came to 47.3%; in test [3], 101%. In test [4], the fluorescence slope is -0.612 (inactive). Moreover, the NADPH fluorescence slope in test [5] was -1.2e-05 (inactive). Further, in test [6], the slope was 0.00469 (inactive).

Take `CCOC(=O)N1CCN(S(=O)(=O)c2cc(Cl)ccc2Cl)CC1`: the cell count in test [1] amounted to 357. Besides, the inhibition in test [1] is 5.2% (inactive); in test [3], -221% (inactive); in test [7], 14.8% (inactive); in test [8] it was 18.5% (inactive). Further, in test [2], the inhibition of aggregation is 29.4% (inactive). In addition, the nuclei count is 95.3% in test [2] and 106% in test [3]. The fluorescence slope in test [4] is -0.62 (inactive). Further, the NADPH fluorescence slope in test [5] was -2.7e-05 (inactive). The slope in test [6] was 0.00556 (inactive).

As to `CC1CCCCC1NC(=O)c1nn(C)c(=O)c2ccccc12` (centres undefined), the cell count in test [1] worked out at 361. In addition, the inhibition in test [1] was 0.7% (inactive); in test [3], 13.7% (inactive); in test [7], -1.74% (inactive); in test [8] it was 2.78% (inactive). For the same molecule, in test [2], the inhibition of aggregation was 0.4% (inactive). The nuclei count came out at 105% in test [2] and 88.6% in test [3]. In addition, the fluorescence slope in test [4] was -0.621 (inactive). Moreover, in test [5], the NADPH fluorescence slope was 1.8e-06 (inactive). For the same molecule, the slope in test [6] is 0.00592 (inactive).

Consider `COCCn1c(=N)c(C(=O)NCCc2ccccc2)cc2c(=O)n3cccc(C)c3nc21`, for which the cell count in test [1] came out at 388. The inhibition is 4.3% (inactive) in test [1], -75.7% (inactive) in test [3], 9.73% (inactive) in test [7] and 35.4% (inactive) in test [8]. For the same molecule, in test [2], the inhibition of aggregation was -22.7% (inactive). Further, the nuclei count in test [2] came to 102%; in test [3], 117%. Moreover, in test [4], the fluorescence slope is -0.0609 (inactive). The NADPH fluorescence slope in test [5] was 4.2e-06 (inactive). For the same molecule, the slope in test [6] was 0.00428 (inactive).

`O=[n+]1c2c(n([O-])c3cc(F)c(N4CCCC4)cc31)CCC2`: the cell count in test [1] is 709. Moreover, the inhibition in test [1] is -9.4% (inactive); in test [3], -98.9% (inactive); in test [7], 0.0339% (inactive); in test [8], 0.593% (inactive). Further, the inhibition of aggregation in test [2] was 3% (inactive). The figures for the nuclei count in test [2] and in test [3] were 78.5% and 123%, respectively. Moreover, the fluorescence slope in test [4] was -0.574 (inactive). Also, the NADPH fluorescence slope in test [5] was -5.8e-06 (inactive). Further, in test [6], the slope was 0.00378 (inactive).

Turning to `COc1ccc(Cn2nnnc2C(c2cccnc2)N2CCN(c3ccc(O)cc3)CC2)cc1` (centres undefined), the cell count in test [1] was determined as 682. Further, the inhibition is -7.2% (inactive) in test [1], -51.9% (inactive) in test [3], 15% (inactive) in test [7] and 21.3% (inactive) in test [8]. Further, in test [2], the inhibition of aggregation is -1.9% (inactive). In addition, the nuclei count came out at 92.7% in test [2] and 117% in test [3]. For the same molecule, the fluorescence slope in test [4] is -0.514 (inactive). For the same molecule, in test [5], the NADPH fluorescence slope is -5.3e-05 (inactive). Further, the slope in test [6] is 0.00403 (inactive).

Take `CC(C)CC1NC2(C(=O)N(C)c3ccccc32)C2C(=O)N(C(C)C)C(=O)C12` (centres undefined): the cell count in test [1] came out at 798. For the same molecule, the inhibition in test [1] was -5.5% (inactive); in test [3], 13.8% (inactive); in test [7], -1.45% (inactive); in test [8], -17% (inactive). In addition, the inhibition of aggregation in test [2] is -49.8% (inactive). Further, the nuclei count is 72.1% in test [2] and 103% in test [3]. Also, the fluorescence slope in test [4] is -0.482 (inactive). In addition, in test [5], the NADPH fluorescence slope is 9.4e-06 (inactive). In addition, in test [6], the slope is 0.00636 (inactive).

As to `COCCSc1ccccc1C(=O)Nc1nncs1`, the cell count in test [1] was found to be 659. Moreover, the inhibition is -27.6% (inactive) in test [1], -60.7% (inactive) in test [3], -7.19% (inactive) in test [7] and 2.28% (inactive) in test [8]. In addition, the inhibition of aggregation in test [2] was -7.4% (inactive). Further, the nuclei count is 99.6% in test [2] and 112% in test [3]. In addition, the fluorescence slope in test [4] is -0.598 (inactive). For the same molecule, in test [5], the NADPH fluorescence slope was -2.1e-05 (inactive). Also, the slope in test [6] is 0.00672 (inactive).

For the molecule `O=C(O)CCn1[nH]c(=O)ccc1=O`, the cell count in test [1] came to 172. Also, the inhibition was 6.8% (inactive) in test [1], -3% (inactive) in test [3], 21.4% (inactive) in test [7] and 18% (inactive) in test [8]. For the same molecule, the inhibition of aggregation in test [2] was 37% (active). Besides, the nuclei count in test [2] was found to be 67.3%; in test [3], 84.3%. In addition, the fluorescence slope in test [4] was -0.562 (inactive). In test [5], the NADPH fluorescence slope is 1.7e-06 (inactive). In addition, the slope in test [6] is 0.0053 (inactive).

`COc1ccc(OC)c(Nc2ncnc3c2cnn3-c2ccccc2)c1`: in test [1], the cell count is 334. For the same molecule, the inhibition is -6.5% (inactive) in test [1], -26.3% (inactive) in test [3], -14.3% (inactive) in test [7] and -62.3% (inactive) in test [8]. For the same molecule, in test [2], the inhibition of aggregation is -6.7% (inactive). Also, the nuclei count came out at 111% in test [2] and 113% in test [3]. Moreover, the fluorescence slope in test [4] was -0.4 (inactive). The NADPH fluorescence slope in test [5] was -2.9e-05 (inactive). Moreover, in test [6], the slope was 0.00524 (inactive).

Regarding `O=C(CSc1ncnc2ccccc12)NCCCO`, the cell count in test [1] was found to be 458. Besides, the inhibition in test [1] is -11% (inactive); in test [3], 7.4% (inactive); in test [7] it was 15.3% (inactive); in test [8] it was 26.4% (inactive). Besides, in test [2], the inhibition of aggregation was -1.4% (inactive). Further, the nuclei count in test [2] worked out at 104%; in test [3], 101%. Further, the fluorescence slope in test [4] is -0.628 (inactive). The NADPH fluorescence slope in test [5] was 8.9e-06 (inactive). In addition, the slope in test [6] was 0.00699 (inactive).

For the molecule `Nc1nonc1N1CCCCC1`, the cell count in test [1] worked out at 437. Also, the inhibition in test [1] was -8.1% (inactive); in test [3], 27.5% (inactive); in test [7] it was 4.11% (inactive); in test [8], 26.3% (inactive). The inhibition of aggregation in test [2] is -6.7% (inactive). For the same molecule, the nuclei count in test [2] worked out at 107%; in test [3], 104%. The fluorescence slope in test [4] is -0.474 (inactive). In addition, the NADPH fluorescence slope in test [5] was -4.6e-05 (inactive). Moreover, in test [6], the slope was 0.00308 (inactive).

On to `CC(C)CNS(=O)(=O)c1ccc(OCC(=O)Nc2ccc3c(c2)OCO3)c(Cl)c1`, for which the cell count in test [1] was 463. Besides, the inhibition was -12.1% (inactive) in test [1], -0.6% (inactive) in test [3], 6.42% (inactive) in test [7] and 19.3% (inactive) in test [8]. The inhibition of aggregation in test [2] was -1.9% (inactive). For the same molecule, the nuclei count is 81.6% in test [2] and 85.5% in test [3]. For the same molecule, the fluorescence slope in test [4] was -0.377 (inactive). Besides, the NADPH fluorescence slope in test [5] is -2e-05 (inactive). In addition, the slope in test [6] was 0.00353 (inactive).

On to `O=C(CSc1ncccn1)NCc1ccccc1`, for which the cell count in test [1] came to 362. Further, the inhibition in test [1] is 2.5% (inactive); in test [3] it was 36.4% (inactive); in test [7], -29.7% (inactive); in test [8], -47.8% (inactive). For the same molecule, the inhibition of aggregation in test [2] was 12.3% (inactive). The nuclei count came to 103% in test [2] and 120% in test [3]. In test [4], the fluorescence slope is -0.531 (inactive). For the same molecule, the NADPH fluorescence slope in test [5] was 3.2e-05 (inactive). Also, in test [6], the slope is 0.00529 (inactive).
